# From PubChem
# PfHsp90 yeast 2 – reduces growth (ATP signal) of yeast expressing P. falciparum Hsp90. S. cerevisiae expressing PfHsp90, BacTiter-Glo ATP, 48 h; yeast lacking PDR1 and PDR3 efflux regulators. inhibition, % at 9.4 µM. 0.32% of 310,000 active. AID 504621;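 active = every replicate shows inhibition above about 80%, whatever the replicate mean, limit read from the data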
# SIRT5 block – inhibitors of human sirtuin-5 desuccinylase; Q9NXA8; Purified SirT5, succinyl-peptide AMC, trypsin-coupled fluorescence; inhibition, % at 15 µM; 1.1% of 330,000 active; in the data active = inhibition above about 15%
# CASP6 VEID inh – caspase-6 (human) enzyme inhibition. P55212. purified caspase-6, Z-VEID-R110 cleavage fluorescence. inhibition, % at 12.5 µM. 0.53% of 350,000 active;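 active = mean inhibition across replicates at least about 35%, with every replicate also reaching that limit, limit read from the data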
# NSD2 inh – inhibitors of human histone methyltransferase NSD2 | NSD2 peptide methylation, AlphaScreen, 120 min | O96028 | AID 743445 | inhibition, % at 12.5 µM | 0.54% of 310,000 active; in the data active = inhibition above about 50%
# Target sequence (O96028 whole entry, looked up): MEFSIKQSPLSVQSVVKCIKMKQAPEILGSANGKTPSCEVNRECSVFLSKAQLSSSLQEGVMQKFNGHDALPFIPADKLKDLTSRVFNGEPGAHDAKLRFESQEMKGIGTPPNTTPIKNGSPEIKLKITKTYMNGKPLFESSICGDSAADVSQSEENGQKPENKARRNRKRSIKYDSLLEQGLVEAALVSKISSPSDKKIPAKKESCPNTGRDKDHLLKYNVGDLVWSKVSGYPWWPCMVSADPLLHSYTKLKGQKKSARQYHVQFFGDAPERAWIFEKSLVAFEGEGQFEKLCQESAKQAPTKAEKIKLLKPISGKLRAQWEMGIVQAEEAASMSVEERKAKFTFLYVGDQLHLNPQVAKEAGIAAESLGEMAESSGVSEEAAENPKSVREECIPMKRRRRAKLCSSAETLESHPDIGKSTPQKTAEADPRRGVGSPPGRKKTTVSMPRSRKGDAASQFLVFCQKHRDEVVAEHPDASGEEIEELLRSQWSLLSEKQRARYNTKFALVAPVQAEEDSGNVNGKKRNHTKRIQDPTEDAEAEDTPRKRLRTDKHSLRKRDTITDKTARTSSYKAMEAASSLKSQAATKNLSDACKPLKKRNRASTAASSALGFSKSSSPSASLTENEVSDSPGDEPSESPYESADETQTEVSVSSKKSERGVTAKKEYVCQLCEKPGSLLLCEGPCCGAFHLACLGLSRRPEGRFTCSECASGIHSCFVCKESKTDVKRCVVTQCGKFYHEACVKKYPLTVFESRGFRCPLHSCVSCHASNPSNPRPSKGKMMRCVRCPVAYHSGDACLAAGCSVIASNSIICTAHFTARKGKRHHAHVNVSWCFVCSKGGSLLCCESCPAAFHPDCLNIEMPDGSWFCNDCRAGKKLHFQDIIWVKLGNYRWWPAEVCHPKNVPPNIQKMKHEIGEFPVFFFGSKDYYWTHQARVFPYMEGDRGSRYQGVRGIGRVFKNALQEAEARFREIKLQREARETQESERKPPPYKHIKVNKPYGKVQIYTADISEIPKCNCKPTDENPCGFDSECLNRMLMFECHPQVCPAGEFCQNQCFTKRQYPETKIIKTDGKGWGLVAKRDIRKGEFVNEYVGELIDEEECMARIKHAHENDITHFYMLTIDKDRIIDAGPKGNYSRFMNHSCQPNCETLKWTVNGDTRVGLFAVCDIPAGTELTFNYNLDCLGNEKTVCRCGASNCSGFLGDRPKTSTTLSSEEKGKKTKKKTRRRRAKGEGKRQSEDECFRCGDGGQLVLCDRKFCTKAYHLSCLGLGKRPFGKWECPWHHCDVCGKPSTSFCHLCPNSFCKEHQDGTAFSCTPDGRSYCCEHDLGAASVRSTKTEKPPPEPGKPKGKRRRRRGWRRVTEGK
# ARNT-TACC3 inh – ARNT/TACC3 interaction disruption. AlphaScreen His-ARNT PAS-B/GST-TACC3 binding, luminescence; TACC3 fragment carries E629A point mutation. inhibition, % at 9.99 µM. 0.66% of 390,000 active. AID 623870;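 active = mean inhibition of replicates at least 50% and at least half of replicates each reaching 50%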
# Numbers stand for hits; – = inactive; · = no result shown; + = active, no number; ! = repeats disagree. Shown are actives, neighbours in structure and some others; about 2.1% of the full set was active somewhere.
SMILES,PfHsp90 yeast 2,SIRT5 block,CASP6 VEID inh,NSD2 inh,ARNT-TACC3 inh
CCN(CC)Cc1c(C(=O)N/N=C/c2ccc(C)o2)nnn1-c1nonc1N,–,84.6,–,–,–
O=C(O)c1ccccc1/C=N/NC(=O)c1cc(-c2ccco2)nc2ccccc12,–,19,61,–,–
Oc1ccccc1N=Cc1c(O)ccc2ccccc12,–,23,–,–,–
Cc1ccc(-c2nn(-c3ccccc3)cc2/C=C2\SC(=S)N(CC(=O)O)C2=O)cc1,–,–,–,·,–
COc1cccc(-c2ccc3c(c2)[C@H]2[C@H](CCN2C(=O)NC2CCCC2)[C@H](CO)N3C)c1,·,–,–,·,+
COc1ccc(N=Cc2cc(Cc3ccccc3Cl)cc([N+](=O)[O-])c2O)cc1OC,110.6,·,·,·,·
CCCCc1c(-c2ccccc2F)ncn1CCc1ccccc1OC,·,28,–,·,·
CCn1c(SCC(=O)Nc2cc(NC(C)=O)ccc2OC)nnc1-c1ccccn1,–,·,·,·,50
O=C(NCC1CC1)c1cc2c(c(-c3cccc(-c4ccccc4F)c3)n1)[C@H](CCO)N(C(=O)CC1CC1)C2,·,–,–,·,·
CC1(C)CC(=O)C2=C(C1)Nc1ccccc1[S@]2=O,–,15.6,–,–,–
CCN(CC)Cc1c(C(=O)N/N=C/c2ccncc2)nnn1-c1nonc1N,–,–,–,–,–
Nc1cccc2cc(S(=O)(=O)O)ccc12,–,57,64,129,–
CO[C@@H]1CN(C)C(=O)c2ccc(NC(=O)CC(F)(F)F)cc2OC[C@H](C)N(C(=O)C2CC2)C[C@@H]1C,·,–,–,·,·
COc1ccc(-c2cnc3c(c2)C(=O)N([C@H](C)CO)C[C@@H](C)[C@@H](CN(C)Cc2cccnc2)O3)cc1,·,–,–,·,–
COc1ccc(NC(=O)CSc2nnc(-c3ccccn3)n2N)cc1Cl,–,·,·,–,–
O=c1cc(CN2CCC(Cc3ccccc3)CC2)nc2sccn12,–,–,–,–,–
O=C(c1ccc(F)cc1)N1CC(=O)N2[C@@H](CO)[C@H](c3ccc(C#CCC4CCCC4)cc3)[C@@H]2C1,·,16,·,·,·
Cc1ccc(NC2=C(NCCO)C(=O)c3ccccc3C2=O)cc1,–,·,·,65,48
O=C(O)c1ccc(N/N=C/c2ccc(-c3cccc(Cl)c3)o2)cc1,104.4,–,–,·,–
Cc1ccc(-c2ccc(/C=C3/NC(=O)NC3=O)o2)cc1[N+](=O)[O-],–,–,–,–,–
Cn1c(=O)c2cc(NC(=S)NC3CC3)ccc2n1Cc1ccccc1,·,·,58.0,–,·
COc1ccc(NC(=O)Nc2ccc3c(c2)[C@H]2C[C@@H](CC(=O)N(C)C)O[C@H](CO)[C@H]2O3)cc1,·,–,–,·,–
CNC[C@H]1Oc2ccc(NC(=O)CCN3CCOCC3)cc2C(=O)N([C@@H](C)CO)C[C@H]1C,·,–,–,·,–
COc1ccc(NC(=O)[C@@H]2[C@@H]3C(=O)N(C4CCCCC4)C(=O)[C@@H]3C3c4ccccc4C=CN32)cc1 (some centres undefined),–,·,·,–,12
C[C@H]1CN([C@@H](C)CO)S(=O)(=O)c2ccc(C#CC3CCCC3)cc2O[C@H]1CN(C)Cc1cccnc1,·,–,–,·,–
SMILES,PfHsp90 yeast 2,SIRT5 block,CASP6 VEID inh,NSD2 inh,ARNT-TACC3 inh
O=S(=O)(c1ccc(F)cc1)c1nc(-c2ccco2)oc1Nc1ccccc1,–,112,–,–,–
COC(=O)c1cc(O)cc(OC)c1C(=O)c1c(O)cc(C)cc1O,–,·,–,·,–
COc1ccc(-c2coc3c(C)c4oc(=O)c(CCC(=O)O)c(C)c4cc23)cc1,–,·,·,–,–
C[C@H](CO)N1C[C@H](C)[C@H](CN(C)C(=O)Nc2ccc(C(F)(F)F)cc2)Oc2ccc(NC(=O)Cc3cn(C)c4ccccc34)cc2C1=O,·,–,–,·,–
COCc1nc2ccccc2n1Cc1ccccc1C,–,37.8,–,–,·
COc1ccc(CN(C)C[C@H]2Oc3ccc(NC(=O)CCCCCC(=O)Nc4ccccc4N)cc3CC(=O)N([C@H](C)CO)C[C@H]2C)cc1,·,·,–,·,–
O=C(NCCCn1ccnc1)C(=O)NC1CCCCC1,·,–,–,–,–
O=C(CN1CCOCC1)NNC(=S)Nc1ccc(Cl)cc1,–,–,–,–,39
O=C(Cc1ccccn1)N1CC(=O)N2[C@H](CO)[C@@H](c3ccc(C#CC4CCCCC4)cc3)[C@@H]2C1,·,–,–,·,·
CC(=O)NN1C(=O)/C(=C\c2ccc(Br)o2)SC1=S,–,–,50.5,–,–
O=S1c2ccccc2Nc2ccccc21,–,24.7,–,·,–
N#C[C@H]1[C@@H](c2ccccc2C2=CCCC2)[C@H](CO)N1S(=O)(=O)c1cccc(F)c1,·,–,–,·,·
COc1ccc(NC(=O)Nc2ccc3c(c2)C(=O)N([C@@H](C)CO)C[C@H](C)[C@H](CN(C)C(=O)c2ccccc2)OCCCC[C@@H](C)O3)cc1,·,–,–,·,–
O=Cc1ccc(O)c2ncccc12,123.8,·,·,–,–
C[C@@H]1CN([C@H](C)CO)S(=O)(=O)c2ccc(C#CC3CCCC3)cc2O[C@H]1CN(C)Cc1cccnc1,·,16.9,–,·,–
c1ccc(N2CCOCCOCCOCCOCCOCC2)cc1,–,–,–,–,–
CSCCC(NC(=O)OCc1ccccc1)C(=O)NC(Cc1c[nH]c2ccccc12)C(=O)O (centres undefined),·,·,–,–,·
CC(C)CC#Cc1cnc2c(c1)C(=O)N([C@H](C)CO)C[C@H](C)[C@@H](CN(C)C(=O)C1CCOCC1)O2,·,–,–,·,–
O=C(COc1ccc(Cl)cc1)N/N=C/c1cccc2cccnc12,–,–,–,–,–
CCOC(=O)C1=C(Cc2ccc(Cl)cc2)C(=O)c2ccccc2C1=O,104.8,·,·,·,–
COc1ccc(OC)c(N2C(=O)c3cccnc3C2=O)c1,–,–,–,–,47
C[C@H]1CN([C@@H](C)CO)S(=O)(=O)c2ccc(C#CCN(C)C)cc2O[C@H]1CN(C)Cc1ccc2c(c1)OCO2,·,–,36,·,·
NC(=O)c1cc(N)ccc1N1CCCC1,–,–,–,51,·
O=C(O)c1cc(N/N=C/c2ccc3c(c2)OCCO3)ccc1Cl,–,–,–,–,–
O=[N+]([O-])c1ccc(C=Nc2ccc(Cl)c([N+](=O)[O-])c2)s1,106.3,–,·,·,–
SMILES,PfHsp90 yeast 2,SIRT5 block,CASP6 VEID inh,NSD2 inh,ARNT-TACC3 inh
COc1ccc2c3c([nH]c2c1)[C@H](CO)N(C(=O)c1ccccn1)CC31CCN(C(=O)C2CCC2)CC1,·,–,–,·,·
CC(=O)N(C(C)=O)N1C(=O)c2cccc3c(N4CCOCC4)ccc(c23)C1=O,–,–,–,–,–
CO[C@H]1CN(C)C(=O)c2ccc(NC(=O)C3CC3)cc2OC[C@H](C)N(Cc2ccccc2)C[C@@H]1C,·,–,–,·,·
COc1cccc(C2Nc3ccc4ccccc4c3C3=C2C(=O)CCC3)c1O (centres undefined),–,21.8,–,–,–
CC(C(=O)O)N(C(=O)c1ccccc1)c1ccc(F)cc1 (centres undefined),–,26,–,·,–
O=Nc1c(O)ccc2cc(S(=O)(=O)O)ccc12,–,·,·,–,18
CCCC#Cc1ccc2c(c1)O[C@@H](CN(C)C(=O)c1ccccc1F)[C@@H](C)CN([C@H](C)CO)S2(=O)=O,·,20,–,·,–
